The full list was thinned out, with hits kept by preference.
CHX counter-1: Cycloheximide Counterscreen for Small Molecule Inhibitors of Shiga Toxin | cell reporter, cycloheximide protein synthesis inhibition counterscreen | max response, % | 300,000 tested, 12% active | AID 2314, 2010; in the data active = max response mostly above about 13%, no sharp cut-off; inactive = mostly below about 14%; also: read at 38.3 µM for the half of the compounds with a filed dose
AMA1 RON2 block: qHTS for Inhibitors of AMA1-RON; Towards Development of Antimalarial Drug Lead: Primary Screen. AID 720542, 2013. Plasmodium falciparum AMA1 (3D7) - RON2 peptide interaction. Potency, µM (titrated, usually from 58.2 µM), most hits filed as inhibitors. 360,000 tested, 0.2% active. AlphaScreen AMA1-biotinylated RON2 peptide binding; also: nearly all actives have a fitted effect of over 45% in size
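AMA1 (3D7) with his tag at 25 nM final met compounds first, then biotinylated RON2 peptide at 25 nM; detection used donor plus acceptor beads, 10 µg/mL apiece, read by AlphaScreen after 30 min at room temperature.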
LASV entry inh: qHTS for Inhibitors of binding or entry into cells for Lassa Virus; Lassa virus pseudotype entry inhibition, cell reporter; Potency, µM (titrated, usually from 37.9 µM), actives largely listed as inhibitors; 300,000 tested, 1.2% active; AID 540256, 2011; calls by dose curve; tested in HEK293 cells; also: nearly all actives have a fitted effect of over 50% in size
Shiga toxin inh: A qHTS for Small Molecule Inhibitors of Shiga Toxin; Vero cells, Shiga toxin protein synthesis inhibition reporter; inhibition, % at 38.7 µM; 290,000 tested, 9.2% active; in the data active = inhibition mostly above about 28%, no sharp cut-off; inactive = mostly below about 43%
MARV entry inh: qHTS for inhibitors of binding or entry into cells for Marburg Virus. Marburg virus pseudotyped entry inhibition, cell reporter. Potency, µM (titrated, usually from 37.8 µM), actives largely listed as inhibitors. 300,000 tested, 1.8% active; calls by dose curve; tested in HEK293 cells
CHX counter-2: Cycloheximide Counterscreen for Small Molecule Inhibitors of Shiga Toxin (Confirmatory) | shares compounds with Shiga toxin inh | Cycloheximide counterscreen, protein synthesis reporter, Shiga toxin assay | Potency, µM (titrated, usually from 38.3 µM), most hits filed as activators | 510 tested, 3% active | AID 2318, 2010; calls by dose curve
WI-38 cytotox: High Content Assay for Compounds that inhibit the Assembly of the Perinucleolar Compartment: WI-38 Cytotoxicity. shares compounds with MARV entry inh. WI-38 normal lung fibroblasts, ATPLite luminescence ATP viability, 24 h. Potency, µM (titrated, usually from 46.1 µM), usual class: inhibitors. 120 tested, under 10 active. AID 2729, 2010
PNC inh conf: High Content Assay for Compounds that inhibit the Assembly of the Perinucleolar Compartment: Confirmation of PNC Inhibition; shares compounds with MARV entry inh; PC3M PTB-GFP, PNC prevalence imaging, 16 h; Potency, µM (highest dose often 46.1 µM), actives largely listed as inhibitors; 120 tested, 50% active; AID 2730, 2010
PC3M casp3-7: High Content Assay for Compounds that inhibit the Assembly of the Perinucleolar Compartment: PC3M Caspase 3/7 Activation. shares compounds with MARV entry inh. PC3M-GFP caspase 3/7 activation, luminescence, 24 h. activity change, positive = activation, % at 46.1 µM. 120 tested, under 10 active. AID 2731, 2010
Large screens that a line does not name were inactive (follow-up assays come after a bar, where shown). Unless noted, calls follow the shape of the dose curve; as a rule, active = well fitted curve in the direction sought with a large enough effect; inconclusive = small, poorly fitted or top-dose-only effect, or another doubt; inactive = no such curve, though single readings can be large; an effect the other way counts as inactive or inconclusive.

CCOc1ccc(CNC(=O)c2ccc(Sc3ccc(C)cc3)c(NC(C)=O)c2)cc1	LASV entry inh inconclusive
CCCCCC(=O)NC(=S)NC1C2CC3CC(C2)CC1C3 (centres undefined)	MARV entry inh inconclusive
COc1ccc(NC(=O)c2cc(C)on2)cc1OC	Shiga toxin inh 28 | CHX counter-2 inactive
O=C(CSc1nnnn1-c1cccnc1)Nc1ccccc1F	none
O=C(O)C1CCCCC1C(=O)Nc1ccc(-c2ccccc2)cc1 (centres undefined)	Shiga toxin inh 53 | CHX counter-2 inactive
CCn1ncc(/C=N\NC(=O)c2ccc3c(c2)c(C)c(C)n3Cc2ccccc2)c1C	MARV entry inh inconclusive
COc1ccc(N(CC(=O)Nc2ccc(Cl)cc2)S(=O)(=O)c2c(C)n[nH]c2C)cc1	Shiga toxin inh 24 (no result: LASV entry inh, MARV entry inh) | CHX counter-2 inactive
Cc1ccc(S(=O)(=O)N2CCCC2)cc1C(=O)NCC(C)(C)N1CCOCC1	none (no result: CHX counter-1, Shiga toxin inh)
CCOC(=O)c1cnc2c(-c3cccc(Br)c3)cnn2c1C	LASV entry inh inconclusive, Shiga toxin inh active, MARV entry inh inconclusive | CHX counter-2 2.8µM
O=C1C2CCCN2C(c2ccc(F)cc2)N1c1ccc(Cl)cc1 (centres undefined)	none (no result: LASV entry inh, MARV entry inh) | WI-38 cytotox inactive | PNC inh conf 15.8µM | PC3M casp3-7 inactive
O=C(NCC1COCCO1)c1cc(COc2ccc(F)cc2F)on1 (centres undefined)	none
Cc1csc(SCC(=O)Nc2ncc(Cl)c(C)c2Cl)n1	Shiga toxin inh 21 | CHX counter-2 inactive
Cc1ccc(C2(C)NC(=O)N(CC(=O)Nc3ccc(S(=O)(=O)Nc4nccs4)cc3)C2=O)cc1 (centres undefined)	none (no result: CHX counter-1, Shiga toxin inh)
Cc1cccc(NC(=O)CCN2C(=O)c3ccccc3S2(=O)=O)c1C	Shiga toxin inh 17 (no result: LASV entry inh, MARV entry inh) | CHX counter-2 inactive
Cc1cccc(NC(=O)c2nc[nH]c2C(=O)N(C)Cc2ccccc2)c1	none (no result: CHX counter-1, LASV entry inh, Shiga toxin inh, MARV entry inh)
CCN1C(=O)c2cccc3c(S(=O)(=O)N(C(=O)c4ccncc4)c4ccc(OC)cc4)ccc1c23	LASV entry inh inconclusive, MARV entry inh inconclusive | WI-38 cytotox inactive | PNC inh conf inactive | PC3M casp3-7 inactive
O=C(/C=C/c1ccccc1)NCCc1ccc2c(c1)OCCO2	LASV entry inh inconclusive, Shiga toxin inh 36 | CHX counter-2 inactive
O=C(O)c1ccccc1OCc1ccccc1Br	none (no result: LASV entry inh, MARV entry inh)
CCn1c(P(C)(=O)O)nc2cc(NC(=O)c3ccccc3F)ccc21	Shiga toxin inh 32 | CHX counter-2 inactive
O=C(COC(=O)/C=C/c1cccs1)Nc1nc(-c2ccccc2)cs1	Shiga toxin inh 46, MARV entry inh inconclusive | CHX counter-2 inactive
CCSc1nnc(-c2ccc(S(=O)(=O)N3CCCC3)cc2)n1C	Shiga toxin inh 67 | CHX counter-2 inactive
COc1ccc(C2=CC(c3ccc(C)cc3)n3nnnc3N2)cc1 (centres undefined)	Shiga toxin inh 69 | CHX counter-2 inactive
COc1cc(/C=C/C(=O)c2ccc3c(c2)OCO3)cc(Cl)c1O	MARV entry inh inconclusive
CSc1ccccc1OCc1cc(C(=O)N(C)C(C)c2ccccn2)no1 (centres undefined)	LASV entry inh inconclusive
CC(=O)/C(C#N)=C1\NC(=O)C(Cc2ccc(C)c(C)c2)S1 (centres undefined)	LASV entry inh 1.3µM, Shiga toxin inh 34, MARV entry inh 0.41µM | CHX counter-2 inactive | WI-38 cytotox inactive | PNC inh conf 7.9µM | PC3M casp3-7 inactive
Cc1ccc(-c2nnc(SCC(=O)NC3CCCC3)n2C)cc1	Shiga toxin inh 69 | CHX counter-2 inactive
Cc1c(CC(=O)NCCc2ccccc2F)c(=O)oc2c(C)c3occ(C(C)(C)C)c3cc12	none (no result: CHX counter-1, AMA1 RON2 block, Shiga toxin inh)
COc1cc(C2C(S(=O)(=O)c3ccccc3)CON2C)ccc1OCc1ccc(F)cc1 (centres undefined)	Shiga toxin inh 43, MARV entry inh inconclusive | CHX counter-2 inactive
COC(=O)c1ccc(COc2cccn3c(N(C)C(=O)CCC4CCCC4)c(C)nc23)cc1	none (no result: CHX counter-1, LASV entry inh, Shiga toxin inh, MARV entry inh)
O=C(CCCn1c(=O)c2cccn2c2ccccc21)NCc1ccccc1Br	none (no result: CHX counter-1, AMA1 RON2 block, Shiga toxin inh, MARV entry inh)
Cc1cccc(-n2c(C)cc(/C=C3/C(=N)N4C(c5ccccc5)=CSC4=NC3=O)c2C)c1	none
O=C(c1cc2c(s1)-c1ccccc1OC2)N1CCN(c2ccccc2)CC1	Shiga toxin inh 62 (no result: LASV entry inh) | CHX counter-2 inactive
COc1ccc(OCc2cccc(C(=O)O)c2)cc1	LASV entry inh inconclusive, Shiga toxin inh 52, MARV entry inh inconclusive | CHX counter-2 0.032µM
CCS(=O)(=O)N1CCC(C(=O)Nc2cc(C)ccc2O)CC1	none (no result: LASV entry inh, MARV entry inh)
Cc1cccc(N2CCN(C(=O)Cc3ccc(Br)cc3)CC2)c1C	LASV entry inh inconclusive, Shiga toxin inh 66 | CHX counter-2 inconclusive
CC1CCCC(C)N1C(=O)Cn1nnc(-c2ccccc2)n1 (centres undefined)	Shiga toxin inh 33 (no result: LASV entry inh, MARV entry inh) | CHX counter-2 inactive
CNC(=O)Cn1ncc2c(C)n(Cc3ccc(C)cc3)c(C)c2c1=O	none
COC(=O)c1ccccc1NC(=O)Cc1nc(-c2ccc(OC)cc2)no1	none (no result: CHX counter-1, AMA1 RON2 block, Shiga toxin inh, MARV entry inh)
COc1ccc(C2C(Oc3ccccc3)C(=O)N2c2cc(C)ccc2C)cc1OC (centres undefined)	LASV entry inh inconclusive, MARV entry inh inconclusive
N#Cc1cc2c(nc1SCC(=O)Nc1cc(Cl)ccc1Cl)C1CCN2CC1	LASV entry inh inconclusive, Shiga toxin inh 48 | CHX counter-2 inconclusive
Cc1ccc(Cl)cc1NC(=O)N1CCC(CN2CCCCCC2)CC1	none (no result: CHX counter-1, AMA1 RON2 block, Shiga toxin inh, MARV entry inh)
O=C(Cc1ccccc1F)Nc1ccc(S(=O)(=O)Nc2ncccn2)cc1	none
O=C(O)c1ccccc1C(=O)Nc1ccc(-n2nccc2C(F)(F)F)cc1	Shiga toxin inh 31 (no result: LASV entry inh, MARV entry inh) | CHX counter-2 inactive
O=C(COC(=O)c1cncc(Br)c1)Nc1nc(-c2ccc(F)cc2)cs1	Shiga toxin inh 27 | CHX counter-2 inconclusive
COc1cccc(C(=O)NNC(=O)C2CC(C)=C(C)CC2C(=O)O)c1 (centres undefined)	Shiga toxin inh 37 | CHX counter-2 inactive
COc1ccc(-c2cnc[nH]2)cc1	Shiga toxin inh 78 | CHX counter-2 inactive
Cc1ccc(C2(O)CN(c3ccccc3C)C3=[N+]2CCS3)cc1 (centres undefined)	Shiga toxin inh 48 | CHX counter-2 inactive
